From PubChem BioAssay AID434989 (The Scripps Research Institute Molecular Screening Center, 2010) come the findings set out here.

Each structure is given as a SMILES string. Out of some 330,000 compounds screened, about 1,400 (0.42%) were called active. The full list was thinned out, with actives kept by preference. Unmarked numbers belong to inactive results.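 Rule for the calls: active = inhibition above its plate's threshold, mean inhibition of all tested compounds on the plate plus 3 SD (cut at about 37% in these data); inactive = the rest.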

Chain of Orexin/Hypocretin receptor type 1 (Homo sapiens) (O43613 whole entry, looked up): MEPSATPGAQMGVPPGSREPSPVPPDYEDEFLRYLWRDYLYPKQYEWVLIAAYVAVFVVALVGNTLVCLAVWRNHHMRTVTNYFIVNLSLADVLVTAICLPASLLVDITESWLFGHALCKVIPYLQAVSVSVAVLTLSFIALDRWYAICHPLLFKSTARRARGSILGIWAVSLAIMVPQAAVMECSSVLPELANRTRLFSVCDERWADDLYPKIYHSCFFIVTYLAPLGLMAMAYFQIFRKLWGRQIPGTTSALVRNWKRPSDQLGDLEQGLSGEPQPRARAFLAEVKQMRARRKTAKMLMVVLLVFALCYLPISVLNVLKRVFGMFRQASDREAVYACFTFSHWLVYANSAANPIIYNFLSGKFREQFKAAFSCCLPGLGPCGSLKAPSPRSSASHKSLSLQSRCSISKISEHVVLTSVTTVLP

This assay addresses Orexin/Hypocretin receptor type 1 (Homo sapiens) (UniProt O43613). The assay can be described thus: blockers of orexin-A calcium signaling via HCRTR1 – fluorescence, CHO/OX1R cells, Fluo-8 calcium, primary screen (AID 434989).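 Note: 0% = orexin A challenge wells and 100% = SB-334867-A antagonist wells.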 Conditions: Fluo-8 calcium fluorescence, at 5 µM, stronger effect = higher value.
In the case of `CN(c1ccccc1)S(=O)(=O)c1cccc(NC(=O)Cc2ccc(Cl)cc2)c1`, the inhibition is 42.1% (active). Next, `Cc1noc(C)c1NC(=O)Nc1cccc2c1O[C@H](CN(C)S(=O)(=O)c1c(C)noc1C)[C@@H](C)CN([C@H](C)CO)C2=O`: -19.7%; `O=C(COC(=O)c1ccc(F)c(S(=O)(=O)N2CCOCC2)c1)NCc1ccc2c(c1)OCO2`: 4.89%. Next, `Fc1ccc2cnc(-c3ccccc3)cc2c1`: -19.1%.

With `CCC(C(=O)OCC(=O)Nc1ccc(C(=O)Nc2ccc(OC)cc2)cc1)c1ccccc1` (stereo not drawn), the inhibition is -0.08%. The figure for `O=C(O)c1ccc2c3c(cccc13)C(=O)N(OS(=O)(=O)c1ccccc1)C2=O` is -7.84%; for `COc1ccc(CCNC(=O)c2cc3sccc3n2C)cc1OC` it is -27.4%. The figure for `CN(c1ccccc1)c1ccc(/C=c2\s/c(=C(/C#N)C(=O)C(C)(C)C)n(Cc3ccco3)c2=O)cc1` is 42% (active); for `C[C@]12c3[nH]c4ccc(Cl)cc4c3CCN1C(=O)[C@@H](CC(=O)NCCCn1ccnc1)C[C@@H]2C(=O)N1CCOCC1` it is -3.04%.

`Cc1ccc(NC(=O)OCc2cncs2)cc1`: the inhibition was -7.33%. Regarding `CCc1ccccc1OCC(=O)Nc1ccc(C)c(S(=O)(=O)N2CCCCCC2)c1`, the inhibition is 71.1% (active). Next, `CC(C)N(C(=O)[C@H]1C[C@H](CC(=O)NCCC2=CCCCC2)C(=O)N2CCc3c([nH]c4cc(CCC(=O)N(C)C)ccc34)[C@]12C)C(C)C`: -35.9%; `Cc1c(NC(=O)C(C)OC(=O)c2ccccc2O)c(=O)n(-c2ccccc2)n1C` (stereo not drawn): -6.55%; `CN(C)S(=O)(=O)c1ccc(N2CCCC2=O)c([N+](=O)[O-])c1`: -12.1%. The figure for `Cc1ccc(CNC(=O)Cn2cnc3c(NCc4ccccc4)ncnc32)o1` is 10.5%; for `CCN(CC)S(=O)(=O)c1ccc(N(C)CCc2ccc(OC)c(OC)c2)nc1` it is -17%. Next, `COc1ccc(NC(=O)Nc2ccc3c(c2)C(=O)N([C@H](C)CO)C[C@H](C)[C@@H](CN(C)C(=O)Nc2ccc4c(c2)OCO4)O3)cc1`: 1.29%; `Cc1cc(OCCCC(=O)NCCN2C(=O)S/C(=C\c3cccnc3)C2=O)ccc1Cl`: 94.3% (active).

Take `COC(=O)[C@@]1(C)[C@H]2C(=O)N(Cc3ccccc3)C(=O)[C@H]2[C@H]2CN=C(SCC3CC3)N21`: the inhibition is -26.2%. Next, `COC(=O)Cn1cc(/C=C/[N+](=O)[O-])c2ccccc21`: -4.68%; `Cc1cccc(NC(=O)Nc2cccc(Oc3c(F)c(F)c(F)c(F)c3F)c2)c1`: 50.4% (active). Next, `Cc1cccn2c(=O)c(/C=C3\SC(=S)N(CC(C)C)C3=O)c(NCCCOC(C)C)nc12`: -8.49%; `CCN(CC(=O)NC(C)C)C(=O)c1cc(S(=O)(=O)N2CCCCC2)ccc1N1CCCCC1`: -37.7%. The figure for `C/C(N)=C(/C#N)C(=O)COC(=O)c1cc(-c2cccc(Br)c2)nc2ccccc12` is 15.2%; for `COC(=O)c1sc(-c2ccc(C(C)(C)C)cc2)cc1NC(=O)/C=C/C(=O)O` it is 55.5% (active); for `CCOc1ccc(N2CC(C(=O)NCCN3C(=O)S/C(=C\c4cccnc4)C3=O)CC2=O)cc1` (stereo not drawn) it is -17.9%. Consider `Cc1cc(C)nc(NC(=O)Nc2ccccc2C(F)(F)F)n1`, for which the inhibition was -30.4%. For `CC(=O)Nc1ccc(/C=N/NC(=O)c2cccs2)cc1`, the inhibition was 18.2%.

Turning to `C=CCn1c(SCC(=O)NCc2ccccc2)nnc1-c1cc(Br)ccc1O`, the inhibition was -7.43%. Next, `O=C(CSc1ncnc2sccc12)NC1CCS(=O)(=O)C1` (stereo not drawn): -10.8%; `CC(Sc1nncn1C)C(=O)NCCC1=CCCCC1` (stereo not drawn): -6.11%; `COc1cc(OC)cc(C(=O)N[C@H](C(=O)OCC(=O)NC(C)c2ccccc2)C(C)C)c1` (stereo partly drawn): 59% (active). For `CC(=O)c1ccc(-c2ccc(Cn3c(C)nc4cc(N)c(C)nc43)cc2)cc1`, the inhibition was -25.1%. The figure for `O=C(/C=C/c1ccc2c(c1)OCCO2)c1ccc(O)cc1` is -5.09%; for `S=c1[nH]nc(-c2cc(-c3ccccc3)n[nH]2)n1/N=C/c1c2ccccc2cc2ccccc12` it is 44.8% (active); for `CCOc1ccccc1Nc1nnc(SCC(=O)NCC2CCCO2)s1` (stereo not drawn) it is -22.1%. Next, `C=CCC[C@H](Cc1ccc(F)cc1)C(=O)OC[C@H](C)NC(=O)[C@H](CC=C)CC(=O)N(CCO)Cc1ccccc1`: 6.31%; `Cc1cc(C)cc(OCC(=O)NC(C)c2ccccc2)c1` (stereo not drawn): -37.8%; `Cc1cc(N2CCCC2)ccc1NC(=O)COc1ccc(Cl)cc1`: 23.4%. Next, `CN(C)c1ccc(/C=C2\NC(=S)N(Cc3ccccc3)C2=O)cc1`: 91.7% (active); `O=C1C=C(c2ccc(Cl)cc2)C(=O)N1Nc1ccccc1`: 53.2% (active).

In the case of `C=CCOc1cccc(C2C(C(=O)c3ccc(C)o3)=C(O)C(=O)N2c2nnc(C)s2)c1` (stereo not drawn), the inhibition was 51% (active). Next, `O=C(CCNC(=O)c1ccccc1)Nc1nc2ccccc2s1`: -8.05%; `Cc1c(C(=O)Nc2cccc(S(=O)(=O)N3CCOCC3)c2)oc2ccccc12`: -3.24%; `Cc1ccc(-n2[nH]c(C)c(/C=N/NC(=O)c3cccc([N+](=O)[O-])c3)c2=O)cc1C`: 7.53%. The figure for `O=C(COC(=O)COc1cccc(F)c1)NCC1CCCCC1` is -16.8%; for `CC(C)n1cnc2c(NCc3ccccc3)cc(N[C@@H](CO)Cc3ccccc3)cc21` it is -6.91%. In the case of `Cc1cc(C)cc(NC(=O)C2CCCN2S(=O)(=O)c2cccc3cccnc23)c1` (stereo not drawn), the inhibition was 104% (active). The figure for `Cc1c(CN2CC[C@@H](N3CCN(c4ccccn4)CC3)[C@H](O)C2)[nH]c2ccc(F)cc12` is -18.8%; for `O=C(CN1C(=O)NC2(CCCC2)C1=O)Nc1cc(C(F)(F)F)ccc1N1CCOCC1` it is -28.3%.

On to `O=C(NC(Cc1ccccc1)C(=O)N1CCCC(C(F)(F)F)C1)c1ccccc1` (stereo not drawn), for which the inhibition is -34.6%. The figure for `COc1ccccc1CNC(=O)C1CCCN(S(=O)(=O)c2cccc3cccnc23)C1` (stereo not drawn) is 79.2% (active); for `N#CC(=C1CCCC1)c1nc(-c2ccc(Cl)cc2)cs1` it is -23.8%. The figure for `CC(C)(C)OC(=O)C[C@@H]1C/C=C\C[C@@H](CC(=O)N(CCO)Cc2ccccc2)C(=O)N[C@H](Cc2ccccc2)COC1=O` is -33.6%; for `Cc1ccccc1NC(=S)NC(=O)Cc1ccc(Cl)cc1` it is 17.1%; for `COCCn1c(C)cc(C(=O)CN2c3cccc4cccc(c34)S2(=O)=O)c1C` it is -15.1%. Next, `O=C(/C=C(O)/C=C/c1ccc(O)cc1)/C=C/c1ccc(O)cc1`: 88% (active). Turning to `COc1cccc(NC(=O)NCc2ccc(F)cc2)c1`, the inhibition is -1.97%. Take `CCC(=O)c1ccc(OCC(=O)Nc2ccc3nc(C)sc3c2)cc1`: the inhibition was -9.93%.

For the compound `CN(C(=O)COC(=O)Cc1ccccc1[N+](=O)[O-])C1CCS(=O)(=O)C1` (stereo not drawn), the inhibition was 1.38%. For `COc1ccc(N2C(=O)c3cccc4cccc(c34)C2=O)nn1`, the inhibition is -17.9%. Next, `C=CCC1(CC=C)CCCN1C(=O)c1cc(COc2ccc(-n3cncn3)cc2)on1`: 34.5% (active); `CN[C@H](C(=O)NC[C@H]1O[C@@H](n2cnc3c(N)ncnc32)[C@H](O)[C@@H]1O)[C@@H](C)OCc1ccccc1`: -13.1%; `COc1ccc(NC(=O)C2CCCN(S(=O)(=O)c3cccc4cccnc34)C2)cc1OC` (stereo not drawn): -27.1%. The figure for `OC(CNCCc1ccc(Cl)cc1Cl)COc1ccccc1` (stereo not drawn) is -12.8%. The figure for `CN(C(=O)c1cccc(NC(=O)Cc2ccc([N+](=O)[O-])cc2)c1)C1CCC1` is -24%; for `CC1=C/C(=N\OS(=O)(=O)c2ccccc2)C=CC1=O` it is 50.8% (active); for `CC(C)COc1ccc(C(=O)NNC(=O)CCC(=O)c2cccs2)cc1` it is -18.4%. For `Cc1ccc(-n2[nH]c(C)c(/C=N/N3C(=O)c4cccc5cccc(c45)C3=O)c2=O)cc1`, the inhibition is -11.8%. As to `CN(CC(=O)Nc1ccc(OC(F)F)cc1)S(=O)(=O)/C=C/c1ccccc1`, the inhibition is -20%. The figure for `COc1ccccc1N(CCOc1ccccc1)S(=O)(=O)c1ccccc1` is -0.89%. Next, `COc1ccc2nc3n(c(=O)c2c1)-c1ccc(Cl)cc1C(=O)NC3Cc1ccccc1` (stereo not drawn): -24.8%; `COc1cccc(C(=O)NC(=O)Nc2nc(C)cc(C(F)(F)F)n2)c1`: 43.9% (active).

In the case of `Cc1ccc(NC(=O)C2CCCN2S(=O)(=O)c2cccc3cccnc23)c(C)c1` (stereo not drawn), the inhibition was -30.7%. The figure for `CCCN(CC(=O)Nc1ccccc1OC)C(=O)CCC(=O)c1ccc(F)cc1` is 44.7% (active). The figure for `CC[C@]1(C(=O)OC)[C@H]2C(=O)N(Cc3ccccc3)C(=O)[C@H]2[C@H]2CN=C(SCc3ccc(C#N)cc3)N21` is -5.92%. Take `Cn1c(N)c(C(=O)COC(=O)c2cccc(S(=O)(=O)N3CCOCC3)c2)c(=O)n(C)c1=O`: the inhibition is -27.4%. The figure for `Cc1noc(C)c1S(=O)(=O)N(C)C[C@H]1Oc2ccc(NC(=O)C3CCCCC3)cc2C(=O)N([C@H](C)CO)C[C@@H]1C` is -7.01%; for `O=C(COC(=O)/C=C/c1ccc(Br)o1)Nc1cccc(S(=O)(=O)N2CCOCC2)c1` it is -6.48%; for `N#CC(=C1SC=CS1)c1nc(-c2ccccc2)cs1` it is 89.5% (active). Next, `COc1ccc(N2CCN(C(CNS(=O)(=O)c3ccc(C)cc3)c3ccccc3)CC2)cc1` (stereo not drawn): -26.8%; `O=C(COc1ccc(Cl)cc1)NC(=S)Nc1ccccc1N1CCOCC1`: -46.4%; `CSc1ccc(NC(=O)/C=C/C(=O)O)cc1`: -13%.
